Results taken from PubChem BioAssay (NCI).
This is part of a sample that, as a whole, favours compounds with a hit. Of some 83,000 tested, about 20% had one in any assay.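 Treatment: one concentration, 48 hours, 96-well format. Scoring: percent growth, with anything below 10 considered active.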 The source made the active and inactive calls.

Columns and labels:
Assay in all cases: NCI-60 one-dose screen, 48 h (100 = growth as untreated, 0 = no growth, -100 = all killed)
HOP-92 NSCLC = details: 10 µM unless noted
NCI-H522 lung = details: 10 µM unless noted
COLO 205 colon = details: 10 µM
SNB-75 CNS = details: 10 µM unless noted
PC-3 prostate = details: 10 µM unless noted
EKVX NSCLC = details: 10 µM unless noted
SN12C renal = details: 10 µM unless noted
TK-10 renal = details: 10 µM unless noted
CAKI-1 renal = details: 10 µM unless noted
A498 renal = details: 10 µM unless noted
SR leukemia = details: 10 µM
RPMI-8226 leukemia = details: 10 µM unless noted
SK-OV-3 ovarian = details: 10 µM unless noted
HS 578T breast = details: 10 µM unless noted
HCT-116 colon = details: 10 µM unless noted
HT29 colon = details: 10 µM unless noted
BT-549 breast = details: 10 µM
OVCAR-4 ovarian = details: 10 µM unless noted
A549/ATCC NSCLC = details: 10 µM unless noted

Measured: growth

O=C(c1cccs1)C1NO[N+]([O-])=C1c1cccs1 (stereo not given)
active: HOP-92 NSCLC -35.9% | NCI-H522 lung -92.1% | COLO 205 colon 6.64% | SNB-75 CNS -11.5% | TK-10 renal -46.8% | CAKI-1 renal -62.9%
inactive: PC-3 prostate 57.1% | EKVX NSCLC 102% | SN12C renal 73.4% | A498 renal 113% | SR leukemia 22.4% | RPMI-8226 leukemia 14.1% | SK-OV-3 ovarian 118% | HS 578T breast 83% | HCT-116 colon 25.6%

CCOC(=O)Nc1cc(Cl)c([N+](=O)[O-])c(NC(=O)OCC)n1
active: NCI-H522 lung 7.41% | CAKI-1 renal -95.5% | SR leukemia -22.8%
inactive: HOP-92 NSCLC 78.2% | COLO 205 colon 115% | HT29 colon 82.5% | PC-3 prostate 92.2% | SN12C renal 96.5% | TK-10 renal 103% | A498 renal 93.1% | RPMI-8226 leukemia 71.5% | SK-OV-3 ovarian 103% | BT-549 breast 94.6% | HCT-116 colon 53.5%

NC(Cc1ccc(O)cc1)C(=O)N/N=C/c1ccc(N(CCCl)CCCl)cc1 (stereo not given)
inactive: HOP-92 NSCLC 82.1% | COLO 205 colon 112% | HT29 colon 100% | SNB-75 CNS 70.2% | EKVX NSCLC 92.7% | SN12C renal 46.4% | TK-10 renal 115% | CAKI-1 renal 25.9% | A498 renal 82.3% | SR leukemia 18% | OVCAR-4 ovarian 90.6% | SK-OV-3 ovarian 90%

C=CC(O)CN1CC1CC (stereo not given)
inactive: HOP-92 NSCLC 93.6% | A549/ATCC NSCLC 92.8% | COLO 205 colon 114% | SNB-75 CNS 85.1% | PC-3 prostate 98.1% | EKVX NSCLC 102% | SN12C renal 99% | A498 renal 89.5% | SR leukemia 89.9% | OVCAR-4 ovarian 112% | SK-OV-3 ovarian 107% | HS 578T breast 97.3% | BT-549 breast 93.5% | HCT-116 colon 104%

O=c1cc[nH]c(=O)o1
inactive: HOP-92 NSCLC 118% | COLO 205 colon 104% | HT29 colon 95.9% | SNB-75 CNS 84.7% | SN12C renal 105% | TK-10 renal 84.1% | CAKI-1 renal 102% | A498 renal 114% | SR leukemia 94.7% | RPMI-8226 leukemia 93.1% | OVCAR-4 ovarian 104% | HS 578T breast 120% | BT-549 breast 102% | HCT-116 colon 98.1%

O=C(O)c1[nH]c(=O)[nH]c(=O)c1F
inactive: HOP-92 NSCLC 106% | NCI-H522 lung 88.9% | A549/ATCC NSCLC 90.1% | HT29 colon 106% | PC-3 prostate 95.6% | EKVX NSCLC 121% | SN12C renal 96.3% | TK-10 renal 78.6% | CAKI-1 renal 66.8% | A498 renal 82.5% | SR leukemia 91.7% | RPMI-8226 leukemia 73.7% | OVCAR-4 ovarian 112% | SK-OV-3 ovarian 112% | HS 578T breast 123% | BT-549 breast 111% | HCT-116 colon 79.3%

COC(=O)C[Se]C(=O)c1ccccc1OC(C)=O
inactive: HOP-92 NSCLC 93.3% | A549/ATCC NSCLC 33.7% | COLO 205 colon 46.7% | HT29 colon 33.2% | EKVX NSCLC 31.4% | SN12C renal 93.2% | TK-10 renal 93.1% | CAKI-1 renal 87.8% | SR leukemia 20.7% | RPMI-8226 leukemia 96% | OVCAR-4 ovarian 54.4% | SK-OV-3 ovarian 221% | HS 578T breast 66.1% | BT-549 breast 71.9% | HCT-116 colon 10.9%

C/C(=C\c1cc(C(F)(F)F)n(-c2ccc(N)cc2)n1)[C@@H]1C[C@@H]2O[C@]2(C)CCC[C@H](C)[C@H](O)[C@@H](C)C(=O)C(C)(C)[C@@H](O)CC(=O)O1
inactive: HOP-92 NSCLC 37.9% | EKVX NSCLC 31.8% | SN12C renal 23.1% | CAKI-1 renal 25.3% | OVCAR-4 ovarian 44.7%
active: A549/ATCC NSCLC 1.71% | COLO 205 colon -45% | SNB-75 CNS -16.2% | PC-3 prostate 9.42% | SR leukemia -16.4% | RPMI-8226 leukemia 3.83% | HS 578T breast -11.5% | BT-549 breast -2.85% | HCT-116 colon 5.82%

COc1ccc(C(c2ccc(OC)cc2)C(Cl)(Cl)Cl)cc1
inactive: HOP-92 NSCLC 63.9% | NCI-H522 lung 60% | A549/ATCC NSCLC 94.6% | HT29 colon 78.3% | PC-3 prostate 68.7% | EKVX NSCLC 95.7% | SN12C renal 97.8% | TK-10 renal 90.3% | CAKI-1 renal 68.4% | A498 renal 57.3% | SR leukemia 71.8% | RPMI-8226 leukemia 71.5% | SK-OV-3 ovarian 96.2% | BT-549 breast 110% | HCT-116 colon 61.8%

Nc1cccc2c1Oc1ccccc1O2
inactive: HOP-92 NSCLC 80.3% | A549/ATCC NSCLC 97% | COLO 205 colon 134% | HT29 colon 119% | SNB-75 CNS 133% | PC-3 prostate 84.9% | EKVX NSCLC 99.7% | SN12C renal 106% | TK-10 renal 115% | CAKI-1 renal 88% | A498 renal 118% | SR leukemia 102% | RPMI-8226 leukemia 95.9% | OVCAR-4 ovarian 115% | SK-OV-3 ovarian 184% | BT-549 breast 104% | HCT-116 colon 93.3%

COC(=O)C(=[N+]=[N-])C(=O)OC
inactive: HOP-92 NSCLC 82.9% | NCI-H522 lung 94% | HT29 colon 101% | SNB-75 CNS 80.6% | PC-3 prostate 92.3% | SN12C renal 98% | TK-10 renal 92.5% | CAKI-1 renal 109% | A498 renal 100% | SR leukemia 100% | RPMI-8226 leukemia 96.4% | OVCAR-4 ovarian 97.1% | SK-OV-3 ovarian 101% | HS 578T breast 121% | BT-549 breast 103%

O=C(O)c1cccc(CCl)c1
inactive: HOP-92 NSCLC 84.3% | A549/ATCC NSCLC 96% | COLO 205 colon 106% | HT29 colon 102% | SNB-75 CNS 87.2% | PC-3 prostate 102% | SN12C renal 107% | TK-10 renal 97.5% | A498 renal 117% | SR leukemia 89.5% | RPMI-8226 leukemia 105% | OVCAR-4 ovarian 105% | SK-OV-3 ovarian 99.7% | BT-549 breast 96.6% | HCT-116 colon 96.7%

Oc1ccc2c3c1O[C@H]1c4[nH]c5ccccc5c4C[C@@]4(O)C(C2)N(CC2CC2)CC[C@]314
inactive: HOP-92 NSCLC 82.9% | A549/ATCC NSCLC 90% | HT29 colon 83.9% | SNB-75 CNS 76.8% | PC-3 prostate 88.1% | SN12C renal 103% | TK-10 renal 95% | CAKI-1 renal 92.3% | A498 renal 100% | SR leukemia 79.6% | RPMI-8226 leukemia 93.1% | OVCAR-4 ovarian 96.5% | SK-OV-3 ovarian 103% | BT-549 breast 97.4% | HCT-116 colon 89.8%

CCOC(=O)/C(C#N)=C/c1ccc(N(CCCl)CCCl)cc1
active: CAKI-1 renal -9.24%
inactive: HOP-92 NSCLC 67.6% | A549/ATCC NSCLC 85.2% | HT29 colon 92.5% | SNB-75 CNS 73.3% | PC-3 prostate 69.7% | SN12C renal 72.4% | TK-10 renal 91.4% | A498 renal 95.5% | SR leukemia 30.3% | RPMI-8226 leukemia 88.4% | SK-OV-3 ovarian 92.6% | HS 578T breast 103% | HCT-116 colon 97%

COc1cc(C2(C#N)CCN(C)CC2)cc(OC)c1OC
inactive: HOP-92 NSCLC 100% | A549/ATCC NSCLC 88.8% | COLO 205 colon 107% | HT29 colon 101% | SNB-75 CNS 84.9% | PC-3 prostate 97.5% | EKVX NSCLC 112% | CAKI-1 renal 79.1% | SR leukemia 91.2% | RPMI-8226 leukemia 106% | OVCAR-4 ovarian 104% | SK-OV-3 ovarian 105% | HS 578T breast 100% | BT-549 breast 101% | HCT-116 colon 91.8%

O=C1NC2(CCNCC2)Nc2ccccc21
inactive: HOP-92 NSCLC 107% | NCI-H522 lung 97.5% | A549/ATCC NSCLC 69.1% | HT29 colon 98.2% | SNB-75 CNS 82.8% | PC-3 prostate 88.5% | EKVX NSCLC 109% | SN12C renal 99.1% | TK-10 renal 98.3% | A498 renal 95.5% | SR leukemia 86.9% | OVCAR-4 ovarian 116% | HS 578T breast 102% | BT-549 breast 108% | HCT-116 colon 100%

CCC(/C=C(C)/C=C/C(=O)c1c(O)c(-c2ccc(O)cc2)c[nH]c1=O)CO (stereo not given)
inactive: HOP-92 NSCLC 26.2% | COLO 205 colon 124% | HT29 colon 107% | SNB-75 CNS 91.3% | PC-3 prostate 27.7% | EKVX NSCLC 89.2% | SN12C renal 91.7% | TK-10 renal 130% | CAKI-1 renal 81.8% | A498 renal 70.9% | SR leukemia 19.9% | HS 578T breast 83.8% | BT-549 breast 78.8% | HCT-116 colon 80.1%

CCCCCCCCCCOc1ccc(C(=O)Oc2ccc(CSP3(=O)OCC4OC(n5ccc(=O)[nH]c5=O)C(F)C4OP(=O)(O)OCC4OC(n5cnc6c(N)ncnc65)C(F)C4O3)cc2)cc1 (stereo not given)
active: A498 renal 6.69%
inactive: HOP-92 NSCLC 85.4% | NCI-H522 lung 71.1% | HT29 colon 79.3% | SNB-75 CNS 102% | PC-3 prostate 103% | EKVX NSCLC 111% | SN12C renal 101% | TK-10 renal 92% | SR leukemia 25.4% | RPMI-8226 leukemia 82.6% | OVCAR-4 ovarian 58.8% | SK-OV-3 ovarian 97.8% | HS 578T breast 111% | HCT-116 colon 79.9%

CC(C)CCC1(CCO)C(=O)NC(=S)NC1=O
inactive: HOP-92 NSCLC 89.5% | A549/ATCC NSCLC 91.9% | COLO 205 colon 107% | SNB-75 CNS 99.8% | EKVX NSCLC 105% | SN12C renal 100% | TK-10 renal 114% | CAKI-1 renal 102% | A498 renal 93.7% | SR leukemia 114% | OVCAR-4 ovarian 109% | SK-OV-3 ovarian 108% | HS 578T breast 114% | BT-549 breast 109% | HCT-116 colon 104%

COc1cc[c]([Hg][Cl])cc1
active: NCI-H522 lung -73.8% | SN12C renal -6.35% | SR leukemia -10.3%
inactive: HOP-92 NSCLC 90.1% | A549/ATCC NSCLC 94.8% | HT29 colon 48.5% | SNB-75 CNS 50.5% | EKVX NSCLC 76.3% | TK-10 renal 114% | CAKI-1 renal 78.6% | RPMI-8226 leukemia 41.5% | OVCAR-4 ovarian 65.1% | SK-OV-3 ovarian 120% | HS 578T breast 30.5% | BT-549 breast 45.5% | HCT-116 colon 48.4%

S=P(Nc1ccccc1)(Nc1ccccc1)c1ccccc1
inactive: HOP-92 NSCLC 84.1% | A549/ATCC NSCLC 91.8% | COLO 205 colon 146% | HT29 colon 104% | SNB-75 CNS 96.7% | PC-3 prostate 85.9% | EKVX NSCLC 90% | SN12C renal 104% | CAKI-1 renal 71.4% | A498 renal 70.6% | RPMI-8226 leukemia 82.5% | OVCAR-4 ovarian 104% | HS 578T breast 107% | HCT-116 colon 81.1%
